Drawing on PMC7862700, “An all-to-all approach to the identification of sequence-specific readers for epigenetic DNA modifications on cytosine”, this text covers binding signal for 1 sequence.

Common to all, as to test: DAPPL (digital affinity profiling via proximity ligation, sequencing); 10 mM Tris-HCl pH 7.5, 50 mM NaCl, 1 mM DTT, 4% glycerol, room temperature, 30 min; GST-TFs on glutathione beads, 16-mer random dsDNA library, 0.1% formaldehyde crosslink after washing; high values mean tight binding
The target in one assay is T1, FLI1 (Homo sapiens, UniProt Q01543 1-452).
T1 sequence: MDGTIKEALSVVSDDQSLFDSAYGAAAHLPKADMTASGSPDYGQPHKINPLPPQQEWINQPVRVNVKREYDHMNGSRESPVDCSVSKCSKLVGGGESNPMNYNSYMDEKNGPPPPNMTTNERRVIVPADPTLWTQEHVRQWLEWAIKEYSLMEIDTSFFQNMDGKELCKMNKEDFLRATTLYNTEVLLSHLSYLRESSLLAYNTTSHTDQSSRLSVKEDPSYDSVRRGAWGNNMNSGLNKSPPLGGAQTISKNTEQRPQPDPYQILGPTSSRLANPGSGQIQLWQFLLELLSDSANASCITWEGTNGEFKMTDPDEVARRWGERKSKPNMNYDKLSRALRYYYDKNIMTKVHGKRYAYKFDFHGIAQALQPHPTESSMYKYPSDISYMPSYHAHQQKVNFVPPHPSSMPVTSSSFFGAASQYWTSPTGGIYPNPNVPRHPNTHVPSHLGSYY
Particulars: protein: recombinant; tags: N-terminal GST; dsDNA, one strand shown. The gist of the method:
(§1)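 In yeast, human transcription factors were expressed with a GST fusion, then pulled down on glutathione beads and given DNA barcodes. Pooled with a tag-only sample, they were exposed to 200 nmole of a 16-mer random double-stranded DNA library (Tris/NaCl/DTT/glycerol buffer, room temperature, 30 min), washed, crosslinked with 0.1% formaldehyde, proximity-ligated using BsaI/T4 ligase for 1 h at 37 °C, PCR-amplified and read on an Illumina NextSeq500. Each hexamer's frequency of reads for a factor, divided by the matching frequency for the tag-only sample, gives the binding signal.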

The target in another assay is T2, ELK1 (Homo sapiens, UniProt P19419 1-428).
T2 sequence: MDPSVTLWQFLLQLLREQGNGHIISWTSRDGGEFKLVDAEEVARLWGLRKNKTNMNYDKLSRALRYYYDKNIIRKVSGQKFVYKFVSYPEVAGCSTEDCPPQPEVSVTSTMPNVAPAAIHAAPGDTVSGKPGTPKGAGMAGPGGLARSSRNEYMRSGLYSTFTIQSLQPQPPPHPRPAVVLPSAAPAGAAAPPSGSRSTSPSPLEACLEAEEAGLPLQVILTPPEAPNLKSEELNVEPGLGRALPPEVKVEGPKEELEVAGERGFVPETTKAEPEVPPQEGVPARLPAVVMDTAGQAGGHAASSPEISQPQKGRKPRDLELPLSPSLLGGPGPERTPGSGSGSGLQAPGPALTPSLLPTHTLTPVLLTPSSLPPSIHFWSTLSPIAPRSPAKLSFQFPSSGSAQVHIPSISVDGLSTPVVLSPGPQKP
The note with it: protein: recombinant; tags: N-terminal GST; dsDNA, one strand shown. The gist of the method: as §1

A further assay addresses T3, GABPA (Homo sapiens, UniProt Q06546 1-454).
T3 sequence: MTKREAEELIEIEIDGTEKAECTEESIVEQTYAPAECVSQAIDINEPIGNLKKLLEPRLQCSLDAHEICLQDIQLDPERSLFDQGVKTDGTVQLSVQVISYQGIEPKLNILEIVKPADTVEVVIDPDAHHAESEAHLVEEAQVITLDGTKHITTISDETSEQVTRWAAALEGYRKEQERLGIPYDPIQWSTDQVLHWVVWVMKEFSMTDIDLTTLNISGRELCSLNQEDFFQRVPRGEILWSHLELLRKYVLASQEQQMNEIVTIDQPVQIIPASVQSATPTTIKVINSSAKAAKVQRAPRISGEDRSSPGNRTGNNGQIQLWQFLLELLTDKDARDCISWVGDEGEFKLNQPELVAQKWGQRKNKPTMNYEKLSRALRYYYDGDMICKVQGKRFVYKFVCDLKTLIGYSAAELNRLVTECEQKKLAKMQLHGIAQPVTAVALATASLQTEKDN
The note with it: protein: recombinant; tags: N-terminal GST; dsDNA, one strand shown. An outline of the steps: as §1

The next assay deals with T4, ERG (Homo sapiens, UniProt P11308 1-479).
T4 sequence: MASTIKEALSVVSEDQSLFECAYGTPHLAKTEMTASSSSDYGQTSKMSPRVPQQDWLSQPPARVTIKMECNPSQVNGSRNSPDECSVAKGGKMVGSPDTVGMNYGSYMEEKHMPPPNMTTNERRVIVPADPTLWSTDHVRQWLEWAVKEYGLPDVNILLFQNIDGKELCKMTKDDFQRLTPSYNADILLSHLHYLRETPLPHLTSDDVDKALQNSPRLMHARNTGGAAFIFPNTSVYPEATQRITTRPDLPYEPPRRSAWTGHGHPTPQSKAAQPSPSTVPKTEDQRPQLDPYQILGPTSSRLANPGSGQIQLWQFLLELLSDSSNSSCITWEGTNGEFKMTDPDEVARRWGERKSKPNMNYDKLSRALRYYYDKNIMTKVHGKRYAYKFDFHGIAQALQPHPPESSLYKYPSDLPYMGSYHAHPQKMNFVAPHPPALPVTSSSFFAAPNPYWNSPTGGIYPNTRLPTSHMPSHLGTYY
The note with it: protein: recombinant; tags: N-terminal GST; dsDNA, one strand shown. The gist of the method: as §1

The next assay addresses ELF1 (Homo sapiens, UniProt P32519 1-619). The note with it: protein: recombinant; tags: N-terminal GST; dsDNA, one strand shown. The gist of the method: as §1
The target in another assay is T5, EHF (Homo sapiens, UniProt Q9NZC4 1-300).
T5 sequence: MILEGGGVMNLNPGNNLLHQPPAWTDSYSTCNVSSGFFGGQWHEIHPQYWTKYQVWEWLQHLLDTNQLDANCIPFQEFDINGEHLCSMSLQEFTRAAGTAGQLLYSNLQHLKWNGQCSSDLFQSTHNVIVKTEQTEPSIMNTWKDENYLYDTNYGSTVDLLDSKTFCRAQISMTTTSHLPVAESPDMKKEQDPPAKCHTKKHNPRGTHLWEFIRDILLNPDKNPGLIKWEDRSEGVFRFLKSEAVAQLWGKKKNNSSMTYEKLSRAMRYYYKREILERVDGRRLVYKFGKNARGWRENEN
The note with it: protein: recombinant; tags: N-terminal GST; dsDNA, one strand shown. The gist of the method: as §1

For another assay, the target named is SPI1 (Homo sapiens, UniProt P17947 1-270). The note with it: protein: recombinant; tags: N-terminal GST; dsDNA, one strand shown. The gist of the method:
as §1

A further assay deals with SPIB (Homo sapiens, UniProt Q01892 1-262). Particulars: protein: recombinant; tags: N-terminal GST; dsDNA, one strand shown. The gist of the method:
as §1

In another assay the target is T6, ELK3 (Homo sapiens, UniProt P41970 1-407).
T6 sequence: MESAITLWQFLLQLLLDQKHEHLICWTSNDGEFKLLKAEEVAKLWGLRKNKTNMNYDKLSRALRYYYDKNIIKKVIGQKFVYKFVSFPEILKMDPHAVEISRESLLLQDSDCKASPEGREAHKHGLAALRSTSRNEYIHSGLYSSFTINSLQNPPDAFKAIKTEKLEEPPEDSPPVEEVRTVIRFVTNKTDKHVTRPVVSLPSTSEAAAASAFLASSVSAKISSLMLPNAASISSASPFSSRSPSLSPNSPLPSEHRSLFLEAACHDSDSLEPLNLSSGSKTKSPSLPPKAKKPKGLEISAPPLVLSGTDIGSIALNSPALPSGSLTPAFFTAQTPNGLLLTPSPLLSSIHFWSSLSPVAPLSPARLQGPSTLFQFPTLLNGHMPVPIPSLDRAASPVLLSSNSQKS
The note with it: protein: recombinant; tags: N-terminal GST; dsDNA, one strand shown. An outline of the steps: as §1

For the next assay, the target named is ETV5 (Homo sapiens, UniProt P41161 1-510). The note with it: protein: recombinant; tags: N-terminal GST; dsDNA, one strand shown. The gist of the method: as §1
For the next assay, the target named is HSF1 (Homo sapiens, UniProt Q00613 1-529). Particulars: protein: recombinant; tags: N-terminal GST; chain copies: 3; dsDNA, one strand shown. An outline of the steps: as §1
The target of the next assay is T7, SPIC (Homo sapiens, UniProt Q8N5J4 1-248).
T7 sequence: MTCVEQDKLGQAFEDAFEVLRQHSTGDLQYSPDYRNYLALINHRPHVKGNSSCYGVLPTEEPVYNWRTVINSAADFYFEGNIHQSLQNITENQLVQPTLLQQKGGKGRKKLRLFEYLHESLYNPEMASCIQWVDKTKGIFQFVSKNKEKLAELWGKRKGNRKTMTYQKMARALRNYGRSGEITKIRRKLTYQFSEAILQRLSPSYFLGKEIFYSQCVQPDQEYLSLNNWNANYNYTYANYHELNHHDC
The note with it: protein: recombinant; tags: N-terminal GST; dsDNA, one strand shown. The gist of the method:
as §1

The next assay has as its target ELF4 (Homo sapiens, UniProt Q99607 1-663). Particulars: protein: recombinant; tags: N-terminal GST; dsDNA, one strand shown. An outline of the steps:
as §1

In a further assay the target is T8, ELK4 (Homo sapiens, UniProt P28324-2 1-405).
T8 sequence: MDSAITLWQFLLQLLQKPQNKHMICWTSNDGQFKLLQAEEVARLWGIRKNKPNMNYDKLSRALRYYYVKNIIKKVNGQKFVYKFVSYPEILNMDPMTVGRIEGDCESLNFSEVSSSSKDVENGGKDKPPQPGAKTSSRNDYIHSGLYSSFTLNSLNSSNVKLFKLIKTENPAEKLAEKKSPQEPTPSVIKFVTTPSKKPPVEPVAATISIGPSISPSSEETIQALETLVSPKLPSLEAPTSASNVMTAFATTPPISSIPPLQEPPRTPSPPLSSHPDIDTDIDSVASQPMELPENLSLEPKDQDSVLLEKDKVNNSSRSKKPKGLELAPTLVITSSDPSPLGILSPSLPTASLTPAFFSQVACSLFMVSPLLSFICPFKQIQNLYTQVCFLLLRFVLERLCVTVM
Particulars: protein: recombinant; tags: N-terminal GST; dsDNA, one strand shown. The gist of the method:
as §1

The target of another assay is T9, ETV2 (Homo sapiens, UniProt O00321 1-342).
T9 sequence: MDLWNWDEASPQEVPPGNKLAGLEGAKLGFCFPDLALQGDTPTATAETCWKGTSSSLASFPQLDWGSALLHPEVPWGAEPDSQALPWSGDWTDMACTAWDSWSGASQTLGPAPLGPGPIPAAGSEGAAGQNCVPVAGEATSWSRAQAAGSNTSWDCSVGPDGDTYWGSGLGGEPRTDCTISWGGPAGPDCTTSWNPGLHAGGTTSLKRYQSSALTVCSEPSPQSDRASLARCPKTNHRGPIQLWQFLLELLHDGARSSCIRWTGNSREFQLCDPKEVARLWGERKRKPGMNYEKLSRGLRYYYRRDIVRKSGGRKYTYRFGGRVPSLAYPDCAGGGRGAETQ
The note with it: protein: recombinant; tags: N-terminal GST; dsDNA, one strand shown. An outline of the steps: as §1

The target of the next assay is T10, ELF3 (Homo sapiens, UniProt P78545 1-371).
T10 sequence: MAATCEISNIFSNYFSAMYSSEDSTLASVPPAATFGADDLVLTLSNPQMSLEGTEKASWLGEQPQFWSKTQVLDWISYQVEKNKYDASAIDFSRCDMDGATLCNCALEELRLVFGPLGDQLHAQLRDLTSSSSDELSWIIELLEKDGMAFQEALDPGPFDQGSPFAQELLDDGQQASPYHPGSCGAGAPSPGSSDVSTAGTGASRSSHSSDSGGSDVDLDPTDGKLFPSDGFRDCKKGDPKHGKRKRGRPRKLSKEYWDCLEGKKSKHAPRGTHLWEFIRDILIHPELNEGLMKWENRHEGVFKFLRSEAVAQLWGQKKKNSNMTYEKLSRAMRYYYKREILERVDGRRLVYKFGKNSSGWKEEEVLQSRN
The note with it: protein: recombinant; tags: N-terminal GST; dsDNA, one strand shown. An outline of the steps:
as §1

Another assay addresses CRX (Homo sapiens, UniProt O43186 1-299). Particulars: protein: recombinant; tags: N-terminal GST; dsDNA, one strand shown. An outline of the steps:
as §1

The next assay deals with ETV1 (Homo sapiens, UniProt P50549 1-477). The note with it: protein: recombinant; tags: N-terminal GST; dsDNA, one strand shown. The gist of the method: as §1
ETV1, sequence (P50549 whole entry): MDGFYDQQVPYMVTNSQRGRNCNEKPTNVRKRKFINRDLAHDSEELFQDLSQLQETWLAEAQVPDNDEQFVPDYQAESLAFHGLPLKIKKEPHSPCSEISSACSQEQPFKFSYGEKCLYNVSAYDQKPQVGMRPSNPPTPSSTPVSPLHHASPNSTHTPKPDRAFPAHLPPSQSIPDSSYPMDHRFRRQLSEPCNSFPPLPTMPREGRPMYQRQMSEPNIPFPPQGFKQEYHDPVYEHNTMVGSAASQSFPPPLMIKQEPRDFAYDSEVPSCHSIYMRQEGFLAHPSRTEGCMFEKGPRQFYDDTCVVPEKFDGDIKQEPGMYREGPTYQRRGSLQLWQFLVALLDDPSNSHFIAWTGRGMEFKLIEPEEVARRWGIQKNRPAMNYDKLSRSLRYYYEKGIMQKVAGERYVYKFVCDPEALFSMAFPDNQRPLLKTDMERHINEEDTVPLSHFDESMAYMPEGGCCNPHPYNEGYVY

CRX, sequence (O43186 whole entry): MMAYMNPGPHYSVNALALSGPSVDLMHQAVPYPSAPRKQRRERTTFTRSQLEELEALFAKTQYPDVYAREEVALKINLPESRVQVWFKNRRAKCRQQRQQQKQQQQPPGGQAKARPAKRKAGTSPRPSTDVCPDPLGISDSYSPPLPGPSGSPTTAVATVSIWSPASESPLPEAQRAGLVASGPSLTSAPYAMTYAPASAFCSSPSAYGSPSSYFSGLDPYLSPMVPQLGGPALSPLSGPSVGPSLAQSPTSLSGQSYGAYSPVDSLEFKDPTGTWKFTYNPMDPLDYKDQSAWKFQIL
ELF4, sequence (Q99607 whole entry): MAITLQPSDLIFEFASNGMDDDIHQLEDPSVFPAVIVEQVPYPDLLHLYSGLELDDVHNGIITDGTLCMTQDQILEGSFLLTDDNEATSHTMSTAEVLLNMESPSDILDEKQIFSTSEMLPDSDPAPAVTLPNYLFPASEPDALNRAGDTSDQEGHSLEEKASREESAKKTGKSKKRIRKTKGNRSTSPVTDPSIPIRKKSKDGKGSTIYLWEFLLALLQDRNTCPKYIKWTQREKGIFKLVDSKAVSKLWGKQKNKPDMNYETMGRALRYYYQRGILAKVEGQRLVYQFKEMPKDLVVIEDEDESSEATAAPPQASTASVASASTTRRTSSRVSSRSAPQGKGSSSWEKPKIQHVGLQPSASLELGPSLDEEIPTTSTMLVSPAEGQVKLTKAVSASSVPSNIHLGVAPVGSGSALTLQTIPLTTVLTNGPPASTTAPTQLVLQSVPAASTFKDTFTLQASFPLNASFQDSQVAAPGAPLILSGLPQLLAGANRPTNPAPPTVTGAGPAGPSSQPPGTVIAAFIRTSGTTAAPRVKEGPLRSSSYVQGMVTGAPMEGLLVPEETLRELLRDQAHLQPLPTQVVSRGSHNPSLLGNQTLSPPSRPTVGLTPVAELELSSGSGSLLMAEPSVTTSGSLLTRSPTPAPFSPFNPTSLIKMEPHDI
ELF1, sequence (P32519 whole entry): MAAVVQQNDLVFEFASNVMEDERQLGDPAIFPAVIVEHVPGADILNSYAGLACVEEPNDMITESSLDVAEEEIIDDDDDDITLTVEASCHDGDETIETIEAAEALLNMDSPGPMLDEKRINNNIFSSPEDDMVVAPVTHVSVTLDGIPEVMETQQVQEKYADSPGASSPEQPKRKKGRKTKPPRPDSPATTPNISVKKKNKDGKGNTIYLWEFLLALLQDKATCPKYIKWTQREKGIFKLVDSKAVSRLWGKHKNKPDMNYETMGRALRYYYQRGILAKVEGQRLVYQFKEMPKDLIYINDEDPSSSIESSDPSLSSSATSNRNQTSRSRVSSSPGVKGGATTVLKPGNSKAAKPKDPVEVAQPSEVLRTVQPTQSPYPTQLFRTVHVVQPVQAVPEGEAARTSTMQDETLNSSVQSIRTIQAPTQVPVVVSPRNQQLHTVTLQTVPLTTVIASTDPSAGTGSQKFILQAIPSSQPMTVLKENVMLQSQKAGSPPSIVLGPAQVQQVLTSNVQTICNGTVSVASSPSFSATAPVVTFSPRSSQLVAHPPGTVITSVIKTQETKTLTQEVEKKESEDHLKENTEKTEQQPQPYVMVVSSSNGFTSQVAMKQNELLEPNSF
HSF1, sequence (Q00613 whole entry): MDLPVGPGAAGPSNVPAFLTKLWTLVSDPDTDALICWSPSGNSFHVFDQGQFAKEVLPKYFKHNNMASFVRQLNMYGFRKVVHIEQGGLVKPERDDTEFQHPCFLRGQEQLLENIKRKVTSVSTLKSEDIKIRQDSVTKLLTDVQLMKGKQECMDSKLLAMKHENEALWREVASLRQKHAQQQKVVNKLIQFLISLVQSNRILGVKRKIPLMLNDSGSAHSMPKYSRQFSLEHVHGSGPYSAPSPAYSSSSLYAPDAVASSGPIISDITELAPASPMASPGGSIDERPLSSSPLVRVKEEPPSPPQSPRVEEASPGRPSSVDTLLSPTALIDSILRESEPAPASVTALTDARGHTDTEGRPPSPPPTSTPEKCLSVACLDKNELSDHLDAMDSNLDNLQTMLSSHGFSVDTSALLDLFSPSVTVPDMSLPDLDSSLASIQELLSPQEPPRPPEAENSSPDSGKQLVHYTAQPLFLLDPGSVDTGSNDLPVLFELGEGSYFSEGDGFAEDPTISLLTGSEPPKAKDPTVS
SPIB, sequence (Q01892 whole entry): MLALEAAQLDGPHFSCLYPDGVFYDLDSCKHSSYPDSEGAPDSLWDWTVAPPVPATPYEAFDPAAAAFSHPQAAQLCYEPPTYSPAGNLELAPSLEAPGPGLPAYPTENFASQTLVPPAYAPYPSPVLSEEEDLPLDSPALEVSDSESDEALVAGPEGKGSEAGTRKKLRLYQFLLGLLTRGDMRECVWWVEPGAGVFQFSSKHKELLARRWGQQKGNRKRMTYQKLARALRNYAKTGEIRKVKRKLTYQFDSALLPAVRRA
ETV5, sequence (P41161 whole entry): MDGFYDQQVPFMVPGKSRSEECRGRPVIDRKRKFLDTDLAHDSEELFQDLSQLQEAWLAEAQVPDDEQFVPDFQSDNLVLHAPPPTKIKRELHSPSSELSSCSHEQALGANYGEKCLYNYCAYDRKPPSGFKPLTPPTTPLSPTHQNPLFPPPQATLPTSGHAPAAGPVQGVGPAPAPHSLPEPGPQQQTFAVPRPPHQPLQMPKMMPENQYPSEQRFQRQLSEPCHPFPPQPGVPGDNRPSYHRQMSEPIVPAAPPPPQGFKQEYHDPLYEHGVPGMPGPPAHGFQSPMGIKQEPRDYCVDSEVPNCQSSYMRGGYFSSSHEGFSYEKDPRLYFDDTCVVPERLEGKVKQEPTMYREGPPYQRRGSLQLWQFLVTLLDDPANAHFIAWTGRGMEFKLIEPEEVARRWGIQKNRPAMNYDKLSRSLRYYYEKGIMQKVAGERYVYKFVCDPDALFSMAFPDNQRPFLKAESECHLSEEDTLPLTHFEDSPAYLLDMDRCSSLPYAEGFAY

As for TAGGTT, the binding signal in the assay with FLI1 is 1.13 fold enrichment (6-mer frequency, TF over GST control); in the assay with ELK1, 1.04 fold enrichment (6-mer frequency, TF over GST control); in the assay with GABPA, 1 fold enrichment (6-mer frequency, TF over GST control); in the assay with ERG, 1.11 fold enrichment (6-mer frequency, TF over GST control); with ELF1, 1.08 fold enrichment (6-mer frequency, TF over GST control); in the assay with EHF, 1.08 fold enrichment (6-mer frequency, TF over GST control). Moreover, the binding signal is 1.14 fold enrichment (6-mer frequency, TF over GST control) with SPI1; 1.13 fold enrichment (6-mer frequency, TF over GST control) with SPIB; 1.16 fold enrichment (6-mer frequency, TF over GST control) with ELK3; 1.13 fold enrichment (6-mer frequency, TF over GST control) with ETV5; 1.18 fold enrichment (6-mer frequency, TF over GST control) in the assay with HSF1; 1.16 fold enrichment (6-mer frequency, TF over GST control) with SPIC. The binding signal was 1.09 fold enrichment (6-mer frequency, TF over GST control) with ELF4; 1.12 fold enrichment (6-mer frequency, TF over GST control) with ELK4; 1.33 fold enrichment (6-mer frequency, TF over GST control) with ETV2; 1.14 fold enrichment (6-mer frequency, TF over GST control) with ELF3; 1.25 fold enrichment (6-mer frequency, TF over GST control) in the assay with CRX; 1.13 fold enrichment (6-mer frequency, TF over GST control) with ETV1.
